# TRb-SRC2 inh: disrupts binding of human TR beta to SRC2; P10828; TRbeta-SRC2 peptide binding, fluorescence polarization; receptor liganded with 1 µM T3; Potency, µM (doses to about 106 µM), without a hit: at the top dose activity change, negative = inhibition, actives largely listed as inhibitors; 280,000 compounds, 0.065% hits; AID 1469;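 further: plate controls were bound peptide for no effect and peptide without receptor for full effect; nearly all actives have a fitted effect of over 50% in size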
# Target sequence (P10828 whole entry, looked up): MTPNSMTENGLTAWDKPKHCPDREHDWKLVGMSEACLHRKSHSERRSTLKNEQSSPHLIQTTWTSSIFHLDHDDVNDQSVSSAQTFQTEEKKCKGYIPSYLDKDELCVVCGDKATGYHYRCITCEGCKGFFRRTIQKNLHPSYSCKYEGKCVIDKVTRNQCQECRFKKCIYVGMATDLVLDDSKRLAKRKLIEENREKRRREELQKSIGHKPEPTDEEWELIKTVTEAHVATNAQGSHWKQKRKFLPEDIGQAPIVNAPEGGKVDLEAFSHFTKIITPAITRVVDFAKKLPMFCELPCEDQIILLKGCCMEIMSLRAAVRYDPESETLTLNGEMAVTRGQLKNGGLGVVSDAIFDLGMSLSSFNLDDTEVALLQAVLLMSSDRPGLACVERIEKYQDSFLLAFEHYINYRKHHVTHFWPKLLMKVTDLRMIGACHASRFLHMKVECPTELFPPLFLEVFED
#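 Human TRb ligand-binding domain (0.6 uM) is mixed with 20 nM Texas Red SRC2 peptide and 1 uM T3; after compound addition and 5 hr at ambient temperature, polarization is measured and normalized to unbound and bound controls.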
# Tau ThT inhib: inhibitors of human tau fibril formation, thioflavin T binding; Potency, µM (titrated, usually from 57.4 µM), for inactives: at the highest dose activity, negative = inhibition, most hits filed as inhibitors; 270,000 compounds, 2.1% hits; AID 1460; recombinant tau K18 P301L, heparin-induced fibrillization, ThT fluorescence; P10636; further: nearly all actives have a fitted effect of over 55% in size
# Target sequence (P10636 561-689 P618L limits assumed): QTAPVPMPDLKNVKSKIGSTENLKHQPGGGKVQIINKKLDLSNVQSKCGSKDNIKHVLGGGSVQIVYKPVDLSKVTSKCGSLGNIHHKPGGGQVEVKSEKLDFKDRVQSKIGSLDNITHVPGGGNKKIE
#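 ThT emission at 510 nm, taken 1 hr after adding 30 uM dye, quantifies aggregates formed when 20 uM heparin acts on human tau K18 P301L for 6 hr at 37 C.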
# Tau FP inhib: inhibitors of human tau fibril formation | P10636 | K18 P301L tau heparin fibrillization, Alexa594 FP, 6 h | Potency, µM (doses to about 57.7 µM), for inactives: at the top dose activity, negative = inhibition, most hits filed as inhibitors | 280,000 compounds, 0.39% hits; further: nearly all actives have a fitted effect of over 55% in size
#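 Human K18 P301L fragment (15 uM unlabeled plus 0.24 uM Alexa 594-labeled) in 100 mM sodium acetate pH 7 with compound, aggregation induced by 20 uM heparin for 6 hr at 37 C. ThT (30 uM) added for 1 hr, then Alexa 594 FP read.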
# TR SRC2 fluor cs: alters Texas Red total fluorescence, flagging assay interference; TRb/SRC2 Texas Red total fluorescence interference; Potency, µM (top dose mostly 106 µM), for inactives: top-dose fluorescence change, negative = quenching; 280,000 compounds, 0.29% hits; active means well fitted curve in either direction with a large enough effect; inconclusive means small, poorly fitted or top-dose-only effect
#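 Flags fluorescent or light-absorbing compounds by total fluorescence, S + 2P, at 555 nm excitation and 632 nm emission. Mixture: 20 nM Texas Red SRC2 peptide, 0.6 uM human TRb LBD, 1 uM T3, 5% DMSO; compound exposure 5 h at ambient temperature.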
# Tau fluor cs: counter-screen for tau fibril formation inhibitors. tau K18 P301L (four-repeat tau fragment) Alexa594 fluorescence, heparin fibrillization. Potency, µM (titrated, usually from 57.7 µM), without a hit: at the top dose activity change, negative = decrease. 280,000 compounds, 0.93% hits. AID 1463; further: nearly all actives have a fitted effect of over 55% in size
#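 Human K18 P301L tau (15 uM unlabeled plus 0.24 uM Alexa 594-labeled, final) in 100 mM sodium acetate pH 7 was mixed with compound and 20 uM heparin and incubated 6 hr at 37 C.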
# Active calls of the source: *; ? = inconclusive; · = no result given; [ ] = remark or other dose. Hits are enriched below; roughly 3% of the tested compounds scored in any of these assays. Unless noted, the call rests on the fitted dose curve; in most records, active means well fitted curve in the direction sought with a large enough effect; inconclusive means small, poorly fitted or top-dose-only effect, or another doubt; inactive means no such curve, though single readings can be large; an effect the other way counts as inactive or inconclusive. Unless noted, on the % scale 0 is the no-effect control and ±100 the full control effect; potency means the concentration at half of the fitted maximal effect.
SMILES,TRb-SRC2 inh,Tau ThT inhib,Tau FP inhib,TR SRC2 fluor cs,Tau fluor cs
CCOc1cc(N(CC)CC)ccc1/C=C(/C#N)c1nc2ccccc2[nH]1,-8.3%,?,11.0%,-3.6%,10µM*[quencher]
CCOC(=O)c1cccc(Nc2nc(C(=O)OCC)nc3ccccc23)c1,3.5%,-3.9%,?,-1.9%,?
O=C(/C=C/c1ccco1)NC(=S)Nc1ccc(Cl)cn1,18.1%,22.4µM*,-2.8%,?,?
CCOC(=O)C1=C(O)c2ccccc2C(=O)/C1=C\c1ccc(CC)cc1,-0.4%,14.1µM*,20µM*,-7.3%,?
CC(C)C=O,1.1%,·,·,-3.0%,·
CCOC(=O)c1ccccc1NC(=O)Nc1ccc(OC)c(OC)c1,6.1%,6.8%,8.6%,2.7%,6.5%
O=C(N/N=C1/C(=O)c2cccc3cccc1c23)c1ccc(Cl)cc1,-6.6%,4.47µM*,9.1%,-3.3%,-19.2%
COc1ccccc1C(=O)/C=C/c1ccc(N2CCCCC2)c([N+](=O)[O-])c1,-10.0%,3.98µM*,3.9%,-1.4%,?
CCOc1cc(-c2nc(-c3ccccc3)c(-c3cc([N+](=O)[O-])ccc3C)[nH]2)ccc1O,13.7%,?,13.3%,-0.8%,11.2µM*[quencher]
O=C(N/N=C\c1ccc(-c2ccccc2[N+](=O)[O-])o1)C1COc2ccccc2O1 (stereo unspecified),3.5%,12.6µM*,?,-3.9%,?
CCc1cccc(-n2c(C)nc3c(cnn3-c3ccc(C)c(C)c3)c2=O)c1,1.4%,-17.8%,-2.6%,-1.9%,-13.4%
CCCCCN(CCCCC)C(=O)[C@H](CCC(=O)O)NC(=O)[C@H](Cc1ccc(OP(=O)(O)O)cc1)NC(C)=O,-3.1%,·,·,?,·
COc1cccc(-n2c(N)c(-c3nc4ccccc4[nH]3)sc2=S)c1,-4.5%,7.94µM*,13.1%,-4.4%,15.8µM*[quencher]
O=S(=O)(Nc1ccc(Br)cc1F)c1ccc2nc(-c3ccccc3)[nH]c2c1,-4.9%,?,14.1µM*,-0.6%,-14.5%
Cc1ccc(O)c(NC(=O)c2ccc(Br)c(S(=O)(=O)N3CCCCC3)c2)c1,-11.4%,-11.7%,-3.5%,?,12.6µM*[quencher]
O=C(c1ccc([N+](=O)[O-])cc1)N1c2ncnn2C2(CCCCC2)[C@@H]2CCCC[C@@H]21,-12.9%,3.0%,?,3.8%,-4.8%
CC1CC=CC2C1C(=O)N(Cc1ccccc1)C2c1ccc(F)c(-c2ccc(N(C)C)cc2)c1 (stereo unspecified),-2.8%,·,·,-0.8%,·
CC(C)c1ccc2c(c1)C1(NN=C(c3ccccc3)S1)C(=O)N2 (stereo unspecified),-13.3%,25.1µM*,13.7%,-5.8%,?
COC(=O)C1=C(C(=O)OC)[C@@H]2Nc3ccccc3[C@@]23C[C@@H](C(=O)OC)N(S(=O)(=O)c2c(C)noc2C)C3=N1,5.8%[11.2 µM],1.3%[11.5 µM],3.2%[11.6 µM],-0.5%[11.2 µM],-3.7%[11.6 µM]
Cc1cccc(NC(=O)C2CCCN(S(=O)(=O)c3c(C)noc3/C=C/N(C)C)C2)c1C (stereo unspecified),-11.5%,?,4.6%,-0.4%,-15.3%
O=C(N/N=C/C(Br)=C/c1ccccc1)C(O)c1ccccc1 (stereo unspecified),5.1%,-12.4%,-12.7%,-0.3%,?
Cc1cc(C)nc(NS(=O)(=O)c2ccc(NC(=O)Nc3ccccc3F)cc2)n1,4.9%,-14.8%,0.3%,-1.5%,-14.2%
Cc1cc(-c2csc(N)n2)c(C)n1Cc1ccco1,-0.3%,15.8µM*,-13.4%,4.0%,?
COc1cccc(NC(=O)Nc2nnc(CC(=O)Nc3ccccc3)s2)c1,6.7%,-2.7%,12.6µM*,-1.0%,?
CCOc1cc(/C=C2\C(=O)N(c3nc(-c4ccc(Br)cc4)cs3)N=C2c2ccccc2)ccc1O,20.4%,11.2µM*,?,28.2µM*[quencher],?
SMILES,TRb-SRC2 inh,Tau ThT inhib,Tau FP inhib,TR SRC2 fluor cs,Tau fluor cs
Cc1ccccc1-c1cc2nc(-c3ccc([N+](=O)[O-])cc3)cc(=O)n2[nH]1,-5.3%,?,7.0%,-9.0%,-24.5%
Cc1ccc(CCNC(=O)c2c[nH]c3ccc(S(=O)(=O)Nc4ccc(C)cc4C)cc3c2=O)cc1,-18.7%,5.8%,4.47µM*,-60.8%,?
CC(=O)OCC(=O)Nc1ccc([N+](=O)[O-])cc1Cl,-2.8%,-2.2%,-23.3%,-5.8%,-4.8%
CCc1nnc2c3ccccc3nc(N3CCN(c4cc(C)ccc4C)CC3)n12,-4.4%,?,-6.2%,-6.1%,-11.3%
O=[N+]([O-])c1cccc(/C=N\N=C2c3ccccc3-c3ccccc32)c1O,-4.7%,5.01µM*,8.5%,?,?
Cc1cccc(NC(=S)Nc2cccc(C(F)(F)F)c2)n1,6.2%,-0.5%,-11.8%,-0.4%,-12.4%
Cc1cc(C=C2C(=O)c3ccccc3C2=O)c(C)n1C,8.8%,11.2µM*,-1.6%,-0.4%,-21.6%
Cc1ccccc1NS(=O)(=O)c1ccc2[nH]cc(C(=O)N3CCCCC3)c(=O)c2c1,-3.0%,0.2%,3.1%,-12.9%,5.1%
Clc1ccc(/C=N/c2c(-c3ccco3)nc3ccccn23)cc1,-11.5%,25.1µM*,?,3.3%,25.1µM*[quencher]
CCOc1ccc(C(=O)Nc2nnc(S(=O)(=O)N(CC)c3ccccc3C)s2)cc1,-5.0%,?,-10.0%,5.2%,?
O=C(/C=C/c1cccc(Cl)c1)Nc1ncccn1,-1.0%,-10.2%,3.2%,0.0%,-3.1%
CCOC(=O)c1c(C)[nH]c(N=Nc2ccc(C)cc2)c1C,-9.0%,7.94µM*,22.1%,-4.5%,?
Cc1nn(C)c(N)c1[N+](=O)[O-],0.7%,-3.9%,6.4%,-8.0%,-6.0%
CC(=O)Nc1ccccc1-c1nc2ccccc2n(CC(=O)c2ccc(Br)cc2)c1=O,0.6%,-10.4%,3.4%,-2.5%,-9.6%
Cc1cccc(NC(=O)c2c(Br)sc3c2CCCC3)c1,-0.9%,-7.1%,?,?,-9.4%
O=C1C(c2ccnc3ccccc23)=C(O)c2ccccc21,2.2%,?,-1.3%,-7.4%,3.2%
Cc1nn(-c2ccccc2)c(C)c1/C=N/n1cnnc1,-3.6%,-5.3%,-10.4%,0.4%,-7.8%
Cc1cc(C)cc(NC(=O)c2ccc([N+](=O)[O-])o2)c1,-3.2%,-19.2%,9.6%,0.8%,-14.0%

# High-throughput results as filed in PubChem.
